Some test systems named below: SR leukemia; RPMI-8226 leukemia; OVCAR-8 ovarian; OVCAR-5 ovarian; OVCAR-4 ovarian; SK-OV-3 ovarian; IGROV1 ovarian; OVCAR-3 ovarian; HS 578T breast; NCI/ADR-RES ovarian; T-47D breast; BT-549 breast; MDA-MB-435 melanoma; SW-620 colon; MCF7 breast; HCT-116 colon; HCC-2998 colon; KM12 colon.
Experiment in all cases: NCI-60 one-dose screen, 48 h (100 = growth as untreated, 0 = no growth, -100 = all killed)
What all share (details): 10 µM unless noted

Compounds without any hit were thinned out: in the full panel of roughly 83,000, 20% have a hit.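 How to read the values: 0–100, growth inhibition (40 = 60% inhibited); 0, no net growth; -100 to 0, cell death (-40 = 40% of starting cells died; -100 = all dead).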 Values without a mark were called inactive. Activity calls are given as the source filed them. The calls were made as follows: active = growth percent below 10; inactive = the rest.

In the case of `Cc1ccccc1NC(=O)c1sc2nc(C)c(C(=O)/C=C/c3ccccc3)cc2c1N`, the growth is 24.4% in the assay on SR leukemia; -24.7% (active) with RPMI-8226 leukemia; 6.75% (active) in the assay with OVCAR-8 ovarian; 20.8% in the assay with OVCAR-5 ovarian; 51.3% in the assay on OVCAR-4 ovarian; 82% in the assay with SK-OV-3 ovarian. Moreover, the growth in the assay on IGROV1 ovarian is 10.3%; in the assay on OVCAR-3 ovarian, -5.72% (active); with HS 578T breast, 10% (active); with NCI/ADR-RES ovarian, 1.11% (active); in the assay with T-47D breast, 32%; in the assay on BT-549 breast, 21.5%. For the same compound, the growth in the assay on MDA-MB-435 melanoma is -22.7% (active); in the assay with SW-620 colon, -10.5% (active); in the assay with MCF7 breast, 9.97% (active); in the assay on HCT-116 colon, 10.1%; in the assay with HCC-2998 colon it was -36.9% (active); in the assay with KM12 colon it was 9.57% (active).
With `CN1CCN(Cc2ccc3c(NNC(=O)c4ccccc4)nc4cc(F)ccc4n23)CC1`, the growth in the assay with SR leukemia was 7.6% (active); in the assay with RPMI-8226 leukemia, 26.4%; with OVCAR-8 ovarian it was 17.6%; with OVCAR-5 ovarian, 59.2%; with OVCAR-4 ovarian, 24.1%; with SK-OV-3 ovarian, 37.1%. Further, the growth in the assay on IGROV1 ovarian is 21.7%; in the assay on OVCAR-3 ovarian, 38.9%; with HS 578T breast, 70.6%; in the assay with NCI/ADR-RES ovarian, 8.77% (active); with T-47D breast, 24.7%; in the assay on BT-549 breast it was 49%. Besides, the growth was 28.1% in the assay on MDA-MB-435 melanoma; 25.3% in the assay on SW-620 colon; 13.9% with MCF7 breast; 27% in the assay on HCT-116 colon; 32.1% in the assay with HCC-2998 colon; 20% in the assay with KM12 colon.
For `Cc1nc2ncnc(Cl)c2[nH]1`, the growth with SR leukemia is 98.3%; in the assay with RPMI-8226 leukemia, 82.4%; with OVCAR-8 ovarian, 95.4%; in the assay on OVCAR-5 ovarian, 109%; with OVCAR-4 ovarian, 106%; with SK-OV-3 ovarian, 105%. Moreover, the growth with IGROV1 ovarian was 106%; in the assay with OVCAR-3 ovarian, 108%; in the assay on HS 578T breast, 110%; in the assay with NCI/ADR-RES ovarian, 108%; in the assay with T-47D breast, 95.7%; in the assay with BT-549 breast, 105%. Also, the growth in the assay with MDA-MB-435 melanoma is 105%; with SW-620 colon, 103%; in the assay with MCF7 breast, 91.3%; in the assay on HCT-116 colon, 84.3%; with HCC-2998 colon, 98.6%; with KM12 colon it was 102%.
Regarding `O=S(=O)(Nc1ccc(Cl)cc1)c1ccc(-c2cnc(C3CC3)o2)cc1`, the growth is 9.93% (active) with SR leukemia; 15% in the assay on RPMI-8226 leukemia; 29.2% in the assay on OVCAR-8 ovarian; 43.9% with OVCAR-5 ovarian; 63.7% with OVCAR-4 ovarian; 30.2% with SK-OV-3 ovarian. Besides, the growth in the assay on IGROV1 ovarian is 33%; in the assay with OVCAR-3 ovarian it was -17.3% (active); in the assay on HS 578T breast it was 4.3% (active); with NCI/ADR-RES ovarian it was 4.42% (active); with T-47D breast, 22.6%; in the assay with BT-549 breast, 51.8%. The growth is -3.04% (active) with MDA-MB-435 melanoma; 17.4% in the assay with SW-620 colon; 18.7% in the assay with MCF7 breast; 21.2% in the assay on HCT-116 colon; 40.3% in the assay with HCC-2998 colon; 20.9% in the assay on KM12 colon.
For `O=C(NCc1ccccc1)Nc1ccccc1CNc1nc(Nc2ccc(OCCN3CCCC3)cc2)ncc1Cl`, the growth is 7.02% (active) in the assay on SR leukemia; 76.1% with RPMI-8226 leukemia; 89.9% with OVCAR-8 ovarian; 112% in the assay with OVCAR-5 ovarian; 81.2% in the assay with OVCAR-4 ovarian; 99.3% with SK-OV-3 ovarian. In addition, the growth is 100% in the assay with IGROV1 ovarian; 104% with OVCAR-3 ovarian; 98% in the assay with HS 578T breast; 92.2% in the assay with NCI/ADR-RES ovarian; 104% in the assay with T-47D breast; 96.3% in the assay on BT-549 breast. The growth was 82.9% with MDA-MB-435 melanoma; 77.1% with SW-620 colon; 65.9% in the assay with MCF7 breast; 95.5% in the assay on HCT-116 colon; 96.9% in the assay on HCC-2998 colon; 94.2% with KM12 colon.
Take `COc1cc2oc(-c3cccc(NC(=O)c4cccc(Br)c4)c3)cc(=O)c2c(OC)c1OC`: the growth in the assay on SR leukemia is 43.2%; with RPMI-8226 leukemia, 25.5%; in the assay with OVCAR-8 ovarian it was 34.8%; in the assay on OVCAR-5 ovarian, 87.7%; in the assay with OVCAR-4 ovarian, 58.7%; in the assay on SK-OV-3 ovarian, 92.5%. The growth in the assay with IGROV1 ovarian was 58.8%; in the assay with OVCAR-3 ovarian, 66.5%; in the assay on HS 578T breast, 47.1%; in the assay on NCI/ADR-RES ovarian it was 53.1%; with T-47D breast, 27.7%; in the assay on BT-549 breast, 50.2%. Also, the growth in the assay on MDA-MB-435 melanoma was 57.4%; with SW-620 colon, 65.1%; with MCF7 breast, 54.8%; in the assay on HCT-116 colon, 40.2%; in the assay with HCC-2998 colon, 57.8%; in the assay on KM12 colon it was 40.4%.
On to `CC(=O)OCc1nc(C#N)c(N(C)C)o1`, for which the growth was 92.2% in the assay with SR leukemia; 99.6% in the assay on RPMI-8226 leukemia; 94.1% in the assay on OVCAR-8 ovarian; 86.9% in the assay with OVCAR-5 ovarian; 100% in the assay with OVCAR-4 ovarian; 90.1% in the assay on SK-OV-3 ovarian. In addition, the growth was 95% with IGROV1 ovarian; 99.1% with OVCAR-3 ovarian; 99.4% in the assay with HS 578T breast; 103% in the assay with NCI/ADR-RES ovarian; 83.9% in the assay on T-47D breast; 91.2% in the assay on BT-549 breast. For the same compound, the growth in the assay on MDA-MB-435 melanoma was 100%; with SW-620 colon, 101%; in the assay on MCF7 breast it was 92.9%; with HCT-116 colon, 93.4%; in the assay with HCC-2998 colon, 97%; in the assay on KM12 colon, 110%.
Consider `COC(=O)/C(CCC=C(C)C)=C1\[C@@H](OC(C)=O)C[C@@]2(C)[C@H]1C[C@@H](O)[C@H]1[C@@]3(C)CC[C@H](NCCN)[C@@H](C)[C@@H]3CC[C@@]12C`, for which the growth with SR leukemia is -17.8% (active); with RPMI-8226 leukemia, 70%; with OVCAR-8 ovarian, 86.3%; in the assay on OVCAR-5 ovarian, 104%; with OVCAR-4 ovarian it was 90.2%; in the assay on SK-OV-3 ovarian it was 93.6%. Besides, the growth is 86.6% in the assay on IGROV1 ovarian; 83.8% in the assay on OVCAR-3 ovarian; 77.9% in the assay on HS 578T breast; 93.4% with NCI/ADR-RES ovarian; 83.2% in the assay on T-47D breast; 84.8% with BT-549 breast. Also, the growth is 93.6% in the assay on MDA-MB-435 melanoma; 85.4% with SW-620 colon; 72.3% in the assay with MCF7 breast; 36.8% in the assay with HCT-116 colon; 91.3% in the assay on HCC-2998 colon; 88.9% with KM12 colon.

The values are drawn from PubChem BioAssay (NCI).
